Some test systems named below: NCI-H23 lung; NCI-H226 lung; NCI-H322M lung; HOP-62 NSCLC; NCI-H460 lung; HOP-92 NSCLC; NCI-H522 lung; 786-0 renal; COLO 205 colon; DU-145 prostate; K-562 leukemia; MALME-3M melanoma; MDA-MB-231 breast; RXF 393 renal; SF-268 CNS; SF-295 CNS; SF-539 CNS; UACC-257 melanoma; M14 melanoma; A549/ATCC NSCLC.
Common to all, as to assay: NCI-60 one-dose screen, 48 h (100 = growth as untreated, 0 = no growth, -100 = all killed)
What all share (conditions): 10 µM unless noted

Compounds without any hit were thinned out: in the full panel of roughly 83,000, 20% have a hit.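 Treatment: one concentration, 48 hours, 96-well format. Scoring: percent growth, with anything below 10 considered active.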 A number with no mark means an inactive call. Calls of active or inactive are those of the source.

In the case of `COc1ccc2cc(-c3cnc4nonc4n3)ccc2c1`, the growth in the assay on NCI-H23 lung was 30.6%; in the assay with NCI-H226 lung it was 52.6%; in the assay on NCI-H322M lung, 54.5%; in the assay with HOP-62 NSCLC, 37.4%; in the assay with NCI-H460 lung, 74.4%; with HOP-92 NSCLC, 80.8%. The growth in the assay on NCI-H522 lung was 7.22% (active); in the assay on 786-0 renal, 41.4%; in the assay on COLO 205 colon, 16.8%; in the assay with DU-145 prostate, 62.9%; in the assay on K-562 leukemia it was 13.6%; in the assay with MALME-3M melanoma, 48.3%. Besides, the growth was 76.4% in the assay with MDA-MB-231 breast; 23.4% with RXF 393 renal; 36.6% in the assay on SF-268 CNS; 31.4% in the assay on SF-295 CNS; -16% (active) with SF-539 CNS; 42% in the assay on UACC-257 melanoma. The growth in the assay with M14 melanoma was 10.7%.
Regarding `C(/C=C/c1ccccc1)=Nc1ccc(CCc2ccc(N=C/C=C/c3ccccc3)cc2)cc1`, the growth in the assay with NCI-H23 lung was 85.2%; in the assay with NCI-H226 lung it was 95.9%; in the assay on NCI-H322M lung, 97.6%; with NCI-H460 lung it was 54.8%; in the assay on HOP-92 NSCLC it was 107%; in the assay with NCI-H522 lung, 76.6%. The growth in the assay on A549/ATCC NSCLC was 104%; in the assay on 786-0 renal, 106%; with COLO 205 colon, 101%; in the assay on DU-145 prostate, 25.6%; in the assay with K-562 leukemia it was 78.3%; with MALME-3M melanoma, 115%. For the same molecule, the growth with MDA-MB-231 breast was 92%; with RXF 393 renal, 83.8%; in the assay with SF-268 CNS it was 104%; in the assay on SF-295 CNS, 73.3%; with SF-539 CNS it was 108%; in the assay on UACC-257 melanoma, 97.9%. The growth with M14 melanoma was 89.9%.
On to `CCN=C1C=CC(=C(c2ccc(N(C)C)cc2)c2ccc(N(C)C)cc2)c2ccccc21`, for which the growth is -5.87% (active) in the assay with NCI-H23 lung; -7.49% (active) with NCI-H226 lung; -30.1% (active) with NCI-H322M lung; -36.8% (active) with NCI-H460 lung; -21.5% (active) in the assay on HOP-92 NSCLC; -36.8% (active) in the assay with NCI-H522 lung. In addition, the growth was 1.14% (active) in the assay on A549/ATCC NSCLC; -11% (active) in the assay on 786-0 renal; -79% (active) in the assay on COLO 205 colon; 1.96% (active) in the assay on DU-145 prostate; 10.9% with K-562 leukemia; -48.4% (active) with MALME-3M melanoma. For the same molecule, the growth in the assay with MDA-MB-231 breast is -12% (active); in the assay on RXF 393 renal it was -29.2% (active); with SF-268 CNS it was -8.78% (active); with SF-295 CNS it was -37.5% (active); in the assay with SF-539 CNS, -57.4% (active); with UACC-257 melanoma, -10.1% (active). Besides, the growth in the assay on M14 melanoma is -42.2% (active).
For the molecule `C[C@@H]1CC[C@@]2(OC1)O[C@H]1C[C@H]3[C@@H]4CC=C5C[C@@H](O[C@@H]6O[C@H](CO)[C@@H](O[C@@H]7O[C@@H](CO)[C@H](O)[C@H]7O)[C@H](O)[C@H]6O[C@@H]6O[C@@H](C)[C@H](O)[C@@H](O)[C@H]6O)CC[C@]5(C)[C@H]4CC[C@]3(C)[C@H]1[C@@H]2C`, the growth in the assay with NCI-H23 lung is -95.5% (active); in the assay on NCI-H226 lung it was -51.8% (active); in the assay on NCI-H322M lung, -87.7% (active); in the assay on NCI-H460 lung, -93.7% (active); in the assay on HOP-92 NSCLC it was -67.2% (active); with NCI-H522 lung it was -41.4% (active). Besides, the growth with A549/ATCC NSCLC was -96.8% (active); with 786-0 renal, -89.6% (active); with COLO 205 colon, -89.9% (active); in the assay on DU-145 prostate it was -95.2% (active); with K-562 leukemia it was -1.01% (active); in the assay on MALME-3M melanoma it was -91.6% (active). Moreover, the growth with MDA-MB-231 breast was -95.3% (active); in the assay with RXF 393 renal it was -95% (active); in the assay on SF-268 CNS, -54.8% (active); with SF-295 CNS it was -91.7% (active); with SF-539 CNS it was -99.2% (active); in the assay on UACC-257 melanoma, -94% (active). In the assay with M14 melanoma, the growth is -92.6% (active).
Turning to `Cc1nc2sc(C(=O)Nc3ccc(Cl)cc3)c(N)c2cc1C(O)c1ccccc1` (configuration not stated), the growth with NCI-H23 lung was 42.6%; in the assay with NCI-H226 lung, 57%; in the assay with NCI-H322M lung it was 57.6%; in the assay with NCI-H460 lung it was 17.4%; in the assay with HOP-92 NSCLC it was 44.8%; with NCI-H522 lung, 33.2%. For the same molecule, the growth was 42.1% with A549/ATCC NSCLC; 46.5% with 786-0 renal; 29.6% in the assay with COLO 205 colon; 34.7% in the assay with DU-145 prostate; 9.79% (active) in the assay with K-562 leukemia; 44.1% in the assay on MALME-3M melanoma. For the same molecule, the growth in the assay with MDA-MB-231 breast was 52.2%; in the assay on RXF 393 renal, 47.3%; in the assay with SF-268 CNS it was 54.2%; in the assay on SF-295 CNS, 44.5%; with SF-539 CNS, 37.7%; in the assay on UACC-257 melanoma, 46.1%. In addition, the growth with M14 melanoma was 19.7%.
As to `CCN(CC)c1ccc(/C=N/NC(=O)c2ccc(Nc3ccnc(C(F)(F)F)c3)cc2)c(O)c1`, the growth is 31% with NCI-H23 lung; -3.5% (active) in the assay on NCI-H226 lung; 15.3% in the assay with NCI-H322M lung; -4.66% (active) in the assay with NCI-H460 lung; 42.4% in the assay with HOP-92 NSCLC; 49.7% with NCI-H522 lung. Further, the growth was 33.4% in the assay with A549/ATCC NSCLC; -16.2% (active) in the assay with 786-0 renal; -18% (active) in the assay on COLO 205 colon; 30.6% with DU-145 prostate; 87.2% in the assay with K-562 leukemia; 14.4% with MALME-3M melanoma. The growth in the assay on MDA-MB-231 breast was 24.4%; in the assay with RXF 393 renal, -0.93% (active); with SF-268 CNS, 18.5%; in the assay with SF-295 CNS, 7.62% (active); in the assay with SF-539 CNS, -46.4% (active); in the assay with UACC-257 melanoma, 49%. The growth in the assay with M14 melanoma is 19.3%.
`C=C1C(=O)O[C@H]2[C@H]1CC/C(COC(=O)NCCCCCCCCNC(=O)OC/C1=C/CC[C@@]3(C)O[C@H]3[C@H]3OC(=O)C(=C)[C@@H]3CC1)=C\CC[C@@]1(C)O[C@@H]21`: the growth in the assay on NCI-H23 lung is -53.6% (active); with NCI-H226 lung it was -84.2% (active); in the assay with NCI-H322M lung, -26.4% (active); in the assay on NCI-H460 lung, -51.1% (active); in the assay with HOP-92 NSCLC, -83.2% (active); with NCI-H522 lung, -68.7% (active). Besides, the growth was 2.89% (active) with A549/ATCC NSCLC; -89.9% (active) in the assay on 786-0 renal; -64.9% (active) in the assay on COLO 205 colon; -92.1% (active) in the assay with DU-145 prostate; -28.5% (active) with K-562 leukemia; -64.4% (active) in the assay with MALME-3M melanoma. For the same molecule, the growth in the assay on MDA-MB-231 breast is -79.1% (active); with RXF 393 renal, -83.6% (active); in the assay with SF-268 CNS it was -66.8% (active); in the assay with SF-295 CNS, -21.7% (active); in the assay with SF-539 CNS it was -88.5% (active); in the assay with UACC-257 melanoma it was -55.1% (active). Besides, the growth with M14 melanoma is -67.8% (active).
On to `Cc1ccc(/C=C/C(=O)c2ccc(NC(=O)CSc3nc4c([nH]3)c(=O)n(C)c(=O)n4C)cc2)c(C)c1`, for which the growth in the assay with NCI-H23 lung was 57.9%; with NCI-H226 lung, 47.2%; with NCI-H322M lung, 71.3%; in the assay with NCI-H460 lung, 24.5%; in the assay on HOP-92 NSCLC it was -35.2% (active); with NCI-H522 lung it was 32.5%. Further, the growth in the assay on A549/ATCC NSCLC is 33.6%; in the assay on 786-0 renal, 36%; in the assay with COLO 205 colon it was 84.8%; with DU-145 prostate, 40.1%; with K-562 leukemia, 55.9%; with MALME-3M melanoma it was 58.7%. The growth in the assay on MDA-MB-231 breast is 5.32% (active); with RXF 393 renal, -3.94% (active); in the assay with SF-268 CNS, 46.2%; in the assay with SF-295 CNS, 47.6%; with SF-539 CNS it was 55.1%; with UACC-257 melanoma, 62%. In the assay with M14 melanoma, the growth is 56.8%.

The record behind these values is PubChem BioAssay (NCI).
